In PubChem BioAssay (NCI):
Compounds without any hit were thinned out: in the full panel of roughly 83,000, 20% have a hit.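 Percent growth is the endpoint: 0 to 100 indicates growth inhibition (40 means 60% inhibition), 0 means no net growth, and negative values indicate cell death.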 A number with no mark means an inactive call. Active and inactive are the calls of the source. How the source made its calls: active means growth percent below 10; inactive means the rest.

How the values were obtained:
Assay in all cases: NCI-60 one-dose screen, 48 h (100 = growth as untreated, 0 = no growth, -100 = all killed)
Conditions in all cases: 10 µM unless noted
[1] = system: T-47D breast
[2] = system: BT-549 breast
[3] = system: MDA-MB-435 melanoma
[4] = system: SW-620 colon
[5] = system: MCF7 breast
[6] = system: HCT-116 colon
[7] = system: HCC-2998 colon
[8] = system: KM12 colon

SMILES	growth [1]	growth [2]	growth [3]	growth [4]	growth [5]	growth [6]	growth [7]	growth [8]
Cc1ccc(Cl)cc1NC(=O)c1sc2nc3c(cc2c1N)C(=O)CCC3	82.9%	93.5%	-3.04% (active)	36.5%	35.6%	68%	74.9%	37%
COc1cc(-c2nc3cc(Cl)c(Cl)cc3[nH]2)ccc1OCC(=O)N=Nc1c(O)[nH]c2ccc(Cl)cc12	-4.31% (active)	12%	-57.7% (active)	-14.2% (active)	1.63% (active)	-16.2% (active)	-39.2% (active)	9.24% (active)
O=C(Cc1ccc(/C=C/C(=O)c2ncc[nH]2)cc1)Nc1cc(C(F)(F)F)cc(C(F)(F)F)c1	80.5%	99.7%	60.1%	53.5%	7.59% (active)	5.37% (active)	63%	38.5%
CC1=CC(c2ccco2)=C2C(N)=NNC2N1 (stereo not drawn)	85.1%	100%	101%	102%	91%	100%	99.2%	105%
C[C@@H]1O[C@@H](O[C@@H]2C[C@H](c3ccc4c(c3O)C(=O)C3=C(C4=O)[C@@]4(O)C(=O)C[C@](C)(O)C[C@@]4(O)C=C3)O[C@H](C)[C@H]2O)CC[C@@H]1O[C@H]1C[C@@H](O)[C@H](O)[C@@H](C)O1	78.7%	100%	106%	94.4%	86.4%	91.1%	103%	101%
Cc1cccc(Oc2ccc(Nc3ncnc4ccc(NC(=O)CN5CCN(C)CC5)cc34)cc2Cl)c1	7.58% (active)	70.3%	-67.8% (active)	3.68% (active)	7.21% (active)	12.3%	19.3%	30.7%
NC1(CO)COC(c2ccccc2)OC1 (stereo not drawn)	103%	124%	117%	111%	111%	115%	126%	107%
O=C(Nc1ncc(Cc2cc(C(F)(F)F)ccc2Cl)s1)c1cccs1	31.9%	46.9%	1.23% (active)	47%	30%	39.9%	64.5%	29.5%
CN1CCN(Cc2ccc(NC(=O)c3cncc(C#Cc4cnc5ccc(Cl)nn45)c3)cc2C(F)(F)F)CC1	10.4%	-6.27% (active)	-10.4% (active)	-2.63% (active)	-2.36% (active)	-12.6% (active)	-24.4% (active)	-0.151% (active)
O=C1Nc2ccccc2C1(c1c[nH]c2ccccc12)c1c[nH]c2ccccc12	-21.2% (active)	-17.7% (active)	85%	77%	-1.78% (active)	36.6%	26.4%	11.9%
Cc1c2cccnc2c(C)c2c1c1cc(CO)ccc1n2C	17%	35%	22.6%	15.8%	6.87% (active)	6.95% (active)	34.7%	31.1%
CS(=O)(=O)c1ccc(NC(=O)c2ccccc2)nc1	98.9%	105%	111%	100%	101%	95.3%	107%	107%
COC(=O)N1CC(Oc2ccccn2)C2CC1c1ccccc1O2 (stereo not drawn)	99.9%	99.5%	105%	102%	102%	97.2%	104%	107%
O=C(O)/C=C/C(=O)Nc1cccc(Cn2nnc3cc(Cl)c(Cl)cc32)c1	93.2%	80.1%	106%	96.3%	89%	96.9%	112%	109%
C=CC(=O)Nc1ccc(Oc2nccc(Nc3nnc(-c4ccc(C)cc4)s3)n2)cc1	89.2%	73.4%	0.25% (active)	49.5%	80.6%	94.9%	110%	84%
CCN1CCN(c2cc(C)nc(N(CCNc3ccnc4cc(Cl)ccc34)Cc3ccc4c(c3)OCO4)n2)CC1	-62.1% (active)	36.4%	-66.3% (active)	0.855% (active)	-37.3% (active)	-23.2% (active)	-46% (active)	5.74% (active)

SMILES	growth [1]	growth [2]	growth [3]	growth [4]	growth [5]	growth [6]	growth [7]	growth [8]
CN(CCCNC(=O)Cc1ccc2ccc3cccc4ccc1c2c34)CCCNc1cc(-c2ccc3ccccc3c2)nc2ccccc12	-67% (active)	-4.41% (active)	-63.4% (active)	-69.4% (active)	-86.2% (active)	-85.4% (active)	-89.1% (active)	-80% (active)
CCN1C(=O)N(CC)C2C1NC(=S)N2/N=C/c1ccc(OC)cc1 (stereo not drawn)	49.8%	59.4%	-13.7% (active)	25.6%	22.5%	24.7%	67.8%	31.2%
O=C(N/N=C\c1cccc([N+](=O)[O-])c1)N/N=C/c1cccc([N+](=O)[O-])c1	97.2%	108%	108%	103%	66.5%	108%	109%	107%
COc1cccc(Nc2ncnc3cc(NC(=O)CCl)ccc23)c1	-32.6% (active)	-28.7% (active)	-82% (active)	-73.6% (active)	-8.63% (active)	-53.8% (active)	23%	-68.5% (active)
S=c1nc2oc(-c3ccccc3)c(-c3ccccc3)c2c(/N=C\c2ccco2)[nH]1	65.9%	103%	108%	101%	93.1%	84.4%	109%	94.1%
CCOC(=O)C#Cc1c(C(=O)OCC)nnn1Cc1ccc(C(F)(F)F)cc1	31.8%	63.1%	63.8%	-23.9% (active)	1.53% (active)	31.1%	102%	89.4%
O=C(Nc1ncccc1OCc1ccccc1)NC1CCCCCC1	71%	78.2%	89%	94.9%	79.9%	58.2%	105%	88.8%
Cc1ccc(CNc2c3ccccc3nc3ccccc23)cc1	25.1%	71.3%	31.2%	20.2%	9.04% (active)	12%	-2.62% (active)	23.4%
Cc1nc2c(=O)nc3s/c(=C\c4ccco4)c(=O)n3c2nc1C	94.3%	110%	94.1%	111%	96.4%	101%	97.2%	105%
COc1ccc(C[n+]2c3ccccc3n3c4ccc(N)cc4ccc32)c(OC)c1OC	5.52% (active)	5.31% (active)	53.9%	82.1%	31.9%	71.9%	67.9%	19.9%
CC1(C)CC[C@]23CC[C@]4(C)[C@H](CC[C@@H]5[C@@]6(C)C/C(=C/c7ccncc7)C(=O)C(C)(C)[C@@H]6CC[C@]54C)[C@H]2[C@H]1OC3	41.5%	99.3%	66.6%	61.3%	55.3%	50%	93%	68.4%
CCN1CCN(CC(=O)Nc2nc3ccc(NCc4ccc(F)cc4)cc3s2)CC1	86.8%	97.9%	93.4%	92.3%	92.1%	70.9%	110%	94.5%
O=C1Nc2ccccc2/C1=C/c1cccn1C(=O)c1ccc(Cl)s1	-31.3% (active)	65%	89.8%	56.4%	12.3%	34.6%	54.4%	4.36% (active)
CCN(CC)CCCN1C(=O)c2c(c(C)c3c(oc4ccc(OC)cc43)c2C)C1=O	105%	119%	109%	97.9%	98.3%	93.3%	105%	104%
Cc1nc2cc(O)c(O)cc2cc1Oc1ccc(NC(=O)Nc2ccc(Cl)c(Cl)c2)cc1	62.2%	82.2%	54.2%	49.3%	76.2%	44.6%	93.4%	74.6%
